Bioassay records from PubChem BioAssay.
An excerpt weighted towards active compounds, which were near 8.9% of everything screened.
IMPase Li inh: qHTS Assay for Identifying the Cell-Membrane Permeable IMPase Inhibitors: Potentiation with Lithium. 0.35% of 210,000 active. AID 1457, 2008. Potency, µM (titrated, usually from 59.4 µM), for the others: top-dose activity, negative = IMPase inhibition, actives largely listed as inhibitors. CHO-M1 cells, IP1 TR-FRET (IP-One), carbachol + lithium;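 also: IP1 builds up when IMPase is blocked and the TR-FRET signal falls; potency is read from the fitted curve at half-maximal effect; plate controls were basal vehicle for no effect and high inhibitor control for full effect; nearly all actives have a fitted effect of over 50% in size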
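Test compounds were applied to CHO-M1 cells previously cultured for 16–30 h at 2000 per well. A small lithium amount accompanied them; after 30 min at 37C, IP1 was quantified by TR-FRET.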
12-hLO inh: qHTS Assay for Inhibitors of 12-hLO (12-human lipoxygenase) | Polyunsaturated fatty acid lipoxygenase ALOX12 (Homo sapiens), P18054 | purified 12-hLO, xylenol orange hydroperoxide absorbance | AID 1452, 2008 | 0.12% of 150,000 active | Potency, µM (doses to about 57.1 µM), for the others: top-dose activity change, negative = inhibition, most hits filed as inhibitors; also: potency is read from the fitted curve at half-maximal effect; nearly all actives have a fitted effect of over 55% in size
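150 nM 12hLO, 25 mM Hepes pH 7.0 + 0.01% Triton X-100; cpd preinc 15 min RT; 40 uM arachidonic acid, 30 min RT; Fe-XO 30 min; A573/A405 ratio as read-out.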
NPSR antagonist: qHTS Assay for Antagonists of the Neuropeptide S Receptor: cAMP Signal Transduction | Q6W5P4 | CHO-NPSR cells, cAMP TR-FRET, antagonist mode | Potency, µM (series often up to 38.3 µM), without a hit: top-dose activity change, negative = inhibition, hits mostly inhibitors | 1% of 220,000 active | AID 1461, 2008; also: potency is read from the fitted curve at half-maximal effect; nearly all actives have a fitted effect of over 50% in size
Target sequence (Q6W5P4 whole entry, looked up): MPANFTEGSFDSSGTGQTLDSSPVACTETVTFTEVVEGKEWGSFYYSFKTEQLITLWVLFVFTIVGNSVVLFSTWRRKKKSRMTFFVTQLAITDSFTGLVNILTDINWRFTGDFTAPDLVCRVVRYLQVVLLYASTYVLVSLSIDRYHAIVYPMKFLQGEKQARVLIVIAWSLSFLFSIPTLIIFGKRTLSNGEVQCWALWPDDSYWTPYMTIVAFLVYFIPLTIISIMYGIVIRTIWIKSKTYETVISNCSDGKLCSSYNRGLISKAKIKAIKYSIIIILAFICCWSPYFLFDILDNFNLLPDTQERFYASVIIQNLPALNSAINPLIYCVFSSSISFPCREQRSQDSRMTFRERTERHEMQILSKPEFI
HPGD block: qHTS Assay for Inhibitors of HPGD (15-Hydroxyprostaglandin Dehydrogenase). 15-hydroxyprostaglandin dehydrogenase [NAD(+)] (Homo sapiens), P15428. purified HPGD, NADH fluorescence kinetic, PGE2 substrate. Potency, µM, for the others: at the highest dose activity change, negative = inhibition, actives largely listed as inhibitors. 4.3% of 150,000 active. AID 894, 2007; active = well fitted inhibition curve with a large enough effect, not every such curve was filed as active; inconclusive = small, poorly fitted or top-dose-only effect, or another doubt; inactive = no such curve, though single readings can be large or run the other way; also: potency is read from the fitted curve at half-maximal effect
Target sequence (P15428 whole entry, looked up): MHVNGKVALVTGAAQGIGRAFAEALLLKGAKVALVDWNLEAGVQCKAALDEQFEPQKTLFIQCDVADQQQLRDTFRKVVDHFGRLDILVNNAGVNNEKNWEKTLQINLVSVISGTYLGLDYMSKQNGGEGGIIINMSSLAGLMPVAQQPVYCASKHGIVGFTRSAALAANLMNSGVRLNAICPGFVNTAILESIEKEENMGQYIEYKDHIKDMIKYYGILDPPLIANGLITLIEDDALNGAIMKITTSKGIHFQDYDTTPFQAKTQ
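20 nM HPGD preincubated 15 min at room temperature with compound in 50 mM Tris-HCl pH 8, 0.01% Tween 20. Started with 1 mM NAD+ and 30 uM prostaglandin E2; NADH fluorescence (360/450 nm) read 5 times over 30-s intervals, last minus first.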
ALDH1A1 inh: qHTS Assay for Inhibitors of Aldehyde Dehydrogenase 1 (ALDH1A1); Aldehyde dehydrogenase 1A1 (Homo sapiens), P00352; Purified ALDH1A1, NADH fluorescence, propionaldehyde substrate; Potency, µM (doses to about 75.3 µM), without a hit: at the top dose activity, negative = inhibition, hits mostly inhibitors; 7.3% of 220,000 active; active = well fitted inhibition curve with a large enough effect, not every such curve was filed as active; inconclusive = small, poorly fitted or top-dose-only effect, or another doubt; inactive = no such curve, though single readings can be large or run the other way;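 also: potency is read from the fitted curve at half-maximal effect; plate controls were no enzyme wells and a reference inhibitor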
IMPase cell inh: qHTS Assay for Identifying the Cell-Membrane Permeable IMPase Inhibitors; Inositol monophosphatase 1 (Rattus norvegicus), P97697; CHO-M1 cells, IP1 accumulation, HTRF TR-FRET ratio; inhibition (IP1 accumulation), % at 46.1 µM; 120,000 tested, under 10 active; AID 901, 2007; active = well fitted curve in the direction sought with a large enough effect in the signal ratio, not every such curve was filed as active; inconclusive = small, poorly fitted or top-dose-only effect, or a change in a side signal; inactive = no such curve, though single readings can be large or run the other way; the % refers to the signal ratio;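 also: cells stimulated with carbachol in lithium chloride buffer; plate controls were DMSO basal wells for no effect and reference inhibitor wells for full effect; higher means more IMPase inhibition seen as more IP1 and lower FRET ratio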
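In this qHTS, compounds (final up to 46 uM) act on CHO-M1 cells that are then activated through the M1 receptor with carbachol, in pH 7.4 buffer containing 50 mM LiCl, for 30 min. IP1 accumulation is quantified by the IP-One immunoassay.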
An asterisk follows results filed as active; ? = inconclusive; . = not tested or not shown; [ ] = remark or other dose. Unless noted, calls follow the shape of the dose curve; as a rule, active = well fitted curve in the direction sought with a large enough effect; inconclusive = small, poorly fitted or top-dose-only effect, or another doubt; inactive = no such curve, though single readings can be large; an effect the other way counts as inactive or inconclusive. Unless noted, % is scaled to controls: 0 for no effect and ±100 for the full control effect.

SMILES	IMPase Li inh	12-hLO inh	NPSR antagonist	HPGD block	ALDH1A1 inh	IMPase cell inh
O=C(NCCc1c[nH]c2ccc(Cl)cc12)c1cccnc1	33%[38.3 µM]	-3%	-13%[46.1 µM]	16µM*	11%	-1
CCOC(=O)c1ccc(COc2ccc(C(C)C)cc2)o1	2%	.	10%	.	-7%	.
NNC(=S)Nc1ccccc1Cl	6%	.	6%	.	28µM*	.
CC(=O)Nc1ccc(C(=O)Cn2nnc3ccccc3c2=O)cc1	-2%[38.3 µM]	-8%	3%[46.1 µM]	-8%	8.9µM*	?
O=C(CSc1nc2ccccc2s1)Nc1cc(S(=O)(=O)N2CCOCC2)ccc1Cl	1%	-4%	5%	-31%	22µM*	14
O=C(CSc1nnnn1C1CCCC1)N1CCN(C(=O)c2ccco2)CC1	-2%	2%	3%[46.1 µM]	-2%	14µM*	18
COc1ccc(C)cc1NC(=O)CNc1ccccc1CN(C)C1CCCCC1	20%	.	-41%	.	20µM*	.
COC(Cc1nnc(SC)n1-c1ccccc1)OC	10%[38.3 µM]	-1%	0%[46.1 µM]	-8%	-2%	-3
COc1ccc(NC(=S)Nc2ccc(OCc3ccccc3)cc2)cc1OC	3%	?	-20%	-15%	18µM*	-2
Cc1ccc(-c2nc(N)sc2CC(=O)OCC(=O)NCC2CCCO2)cc1 (stereo unspecified)	-3%	-4%	-3%	32µM*	?	.
CC(C)N(c1ccccc1)c1ccc(NC(=O)CCl)cc1	4%	.	-19%	.	0.4µM*	.
CCOC(=O)C1=NN(C(C)=O)C2(CC(=O)N(c3cc(C)cc(C)c3)C2=O)C1 (stereo unspecified)	-8%	1%	8%	-6%	7%	.
Cn1nnnc1SCCNS(=O)(=O)c1ccccc1	-19%[38.3 µM]	0%	1%[46.1 µM]	-10%	-10%	8
O=C(CSCc1ccc(Cl)cc1)N1CCOCC1	3%	1%	14%	-2%	8%	.
O=C(/C=C/c1ccco1)N1CCN(C/C=C/c2ccccc2)CC1	17%	-2%	-8%[46.1 µM]	-23%	13µM*	7
CC(=O)c1ccc(NC(=S)N2c3ccccc3CC2C)cc1 (stereo unspecified)	2%	.	-17%	.	25µM*	.
O=C(O)c1ccc(C[n+]2c(-c3ccccc3)csc2Nc2ccccc2)cc1	1%	0%	-58%	16µM*	-14%	-3
CSC1=N/C(=C\c2ccc(C)s2)C(=O)S1	3%	-4%	4%	-5%	-14%	.
CC(=O)c1cccc(S(=O)(=O)N2CCCC(c3nc(-c4ccc(C)o4)no3)C2)c1 (stereo unspecified)	-3%[38.3 µM]	-8%	-1%[7.67 µM]	-27%	10µM*	9
CCN1CCc2c(C#N)c(N3CCCCC3)nc(N3CCOCC3)c2C1	.	2%	-11%[46.1 µM]	.	?	3
Cn1c(N)c(C(=O)Nc2ccccc2F)sc1=S	.	.	-6%	.	?	.
CCC(C)(C)n1nnnc1C(c1ccc(OC)c(OC)c1)N1CCN(c2ccc(OC)cc2)CC1 (stereo unspecified)	8%[38.3 µM]	-5%	-13%[46.1 µM]	-6%	-8%	1
CCCCC(CC)C(=O)Nc1ccc(C)c(O)c1 (stereo unspecified)	2%	.	-8%	.	-1%	.
COc1cc(NC(=O)C2CCCO2)c(OC)cc1NC(=O)c1ccccc1 (stereo unspecified)	1%[38.3 µM]	5%	-11%[46.1 µM]	-4%	-7%	11
Cc1[nH]nc2c1C(c1ccc(OC(=O)c3ccco3)cc1)C(C#N)=C(N)O2 (stereo unspecified)	-4%[38.3 µM]	2%	-6%[46.1 µM]	-13%	?	-7
SMILES	IMPase Li inh	12-hLO inh	NPSR antagonist	HPGD block	ALDH1A1 inh	IMPase cell inh
Cc1nc(N2CCN(Cc3ccccc3)CC2)nc2c1C(=O)CC(c1ccco1)C2 (stereo unspecified)	25%[38.3 µM]	-4%	-22%[46.1 µM]	-18%	22µM*	20
Cc1ccc(NC(=S)C2=C(O)c3sccc3N(C)S2(=O)=O)cc1	4%[38.3 µM]	?	-17%[46.1 µM]	?	7.9µM*	-6
Cn1c(=O)c2c(ncn2CC(=O)Nc2ccccc2)n(C)c1=O	18%[38.3 µM]	0%	2%[46.1 µM]	-5%	0%	5
COc1ccc(CN(C(=S)Nc2ccccc2)C2CC(=O)N(c3ccc(F)cc3)C2=O)cc1 (stereo unspecified)	.	-26%	?	.	-9%	6
O=C(CCO)c1ccc(O)cc1	2%	.	-19%	.	?	.
Cc1ccc(O)c(N)c1	5%	-15%	.	-9%	?	.
O=C(CSC1=NS(=O)(=O)c2ccccc21)Nc1ccccc1	8%[38.3 µM]	3%	-3%[46.1 µM]	16µM*	0.56µM*	0
N#CC/C(N)=N/NC(=O)CCCNc1ncc(C(F)(F)F)cc1Cl	-1%	.	10%	.	?	.
Cc1ccc(-n2nc(C)cc2NC(=O)CC#N)cc1	4%	.	9%	.	7%	.
COc1ccccc1-c1nnc2sc(C3CCCCC3)nn12	-1%[38.3 µM]	-9%	-6%[7.67 µM]	28µM*	-11%	8
NC(=O)NC(=O)COC(=O)CCCSc1nc2ccccc2s1	.	.	8%[7.67 µM]	.	.	.
COc1ccc(S(=O)(=O)N(Cc2cccs2)C2CCCC2)cc1	38%[38.3 µM]	1%	-1%[46.1 µM]	-12%	8.9µM*	13
O=C1C=CC(=O)c2c(O)c(Cl)c(Cl)c(O)c21	113%	?	.	?	1.3µM*	.
Cn1c(=O)c2c(ncn2CC(=O)Nc2nnc(Cc3ccccc3)s2)n(C)c1=O	-1%[38.3 µM]	-2%	2%[46.1 µM]	-16%	-2%	0
CCOC(=O)C1=C(C)NC(=S)NC1c1ccc(-c2cccc(Cl)c2C)o1 (stereo unspecified)	11%[38.3 µM]	?	-26%[46.1 µM]	-11%	0.89µM*	1
O=C(Nc1ccc(F)cc1)Nc1cc(OCC(F)(F)F)cc(OCC(F)(F)F)c1	8%	-1%	13µM*	-4%	9%	12
COc1ccc(N(CCCN2C(=O)c3cccc4cccc(c34)C2=O)C(=O)c2cccc(OC)c2)cc1	17%	2%	3%[46.1 µM]	-11%	8.9µM*	5
COCCCn1c(C)c(C(C)=O)cc(NC(=O)c2ccccc2)c1=O	-8%	.	3%	.	2µM*	.
O=C(/C=C1\SC(=O)N(CC(=O)Nc2ccc(Cl)cc2)C1=O)Nc1ccc(F)cc1	-9%	-3%	-5%	-12%	11%	.
CCCCOC(=O)Nc1ccc(S(=O)(=O)Nc2nc(C)cc(C)n2)cc1	0%[38.3 µM]	0%	-5%[46.1 µM]	0%	18%	6
N#Cc1ccccc1NC(=O)COC(=O)COc1ccccc1[N+](=O)[O-]	8%	.	6%	.	-2%	.
